High-throughput results: PubChem BioAssay, Broad Institute
Env fusion inh: blocks HIV Env-driven cell-cell fusion. inhibition, % at 12.3 µM. 1.1% of 360,000 active. AID 651610. HeLa-JRFL Env/CEM21 cell fusion, luciferase;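 active = mean replicate inhibition score of at least 50 and every replicate individually at or above 50; inconclusive = only one of the two criteria met; inactive = mean below 50 and not all replicates reaching 50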
esBAF inh: inhibitors of esBAF chromatin remodeling in mouse ES cells. Bmi1-luciferase knock-in reporter, 24 h; 100% = twice the neutral-well signal. reporter increase, % at 12.5 µM. 2% of 350,000 active. AID 602393; in the data active = activation above about 40%; inconclusive = no clear call, values can overlap the other calls;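 also: a rise in the Bmi1 reporter signal indicates esBAF inhibition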
miR122 inh: inhibitors of miR-122 in Huh7 cells | 0.3% of 340,000 active | Huh7 miR-122 Renilla luciferase sensor, 48 h; neutral wells = 0, positive control = 100 | AID 602342 | activation (reporter increase), % at 12.5 µM;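 active = mean replicate activation score at least 90 and every replicate individually at or above 90; inconclusive = only one of the two criteria met; inactive = neither criterion met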;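 also: higher luciferase means less miR-122 activity so hits act as miR-122 inhibitors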
Wnt act: Wnt/beta-catenin pathway activation; Wnt/beta-catenin reporter cell assay, activator, plate reader; activation, % at 9.35 µM; 1.2% of 300,000 active; in the data active = activation above about 30%, passing the limit was not always enough; inconclusive = no clear call, values can overlap the other calls
MITF TRPM1 HTS: activators of MITF-driven TRPM1 promoter activity in SK-MEL-5 cells | AID 588334 | 0.75% of 300,000 active | SK-MEL-5 TRPM1-promoter luciferase, 24 h; % of positive control, neutral wells = 0 | activation, % at 12.5 µM;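 active = mean activation of at least 80% with every replicate also reaching 80%; inconclusive = mean reaches 80% but some replicate falls short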
Each line names hits and unclear results; the compound was inactive in the other large screens; [ ] = another dose, or the depositor's remark. A selection: hits, their analogues and other compounds. The true share with any hit is near 3.4%.

C[C@H]1CN([C@@H](C)CO)C(=O)c2cccc(NC(=O)Nc3ccccc3)c2O[C@@H]1CN(C)CC1CCCCC1	none (no result: Wnt act, MITF TRPM1 HTS)
Cc1ccccc1NC(=O)C1Cc2ccccc2CN1C(=O)c1ccco1 (centres undefined)	esBAF inh 55 (no result: miR122 inh)
Cc1c(C(=O)OCc2ccccc2)[nH]c2c1C(=O)CC(c1ccco1)C2 (centres undefined)	miR122 inh 139.3 (no result: Env fusion inh, Wnt act)
CCC(=O)N1[C@@H]2c3cccc(=O)n3C[C@@H]2[C@@H](CO)[C@@H]1C(=O)NCc1ccc(F)cc1	none (no result: Env fusion inh, miR122 inh, Wnt act, MITF TRPM1 HTS)
O=C(Nc1ccccc1)N(O)c1ccc(Cl)cc1	esBAF inh 68.4 (no result: Env fusion inh, miR122 inh, Wnt act)
Cc1ccc(C2/C(=C(\O)c3cnn(-c4ccccc4)c3C)C(=O)C(=O)N2CCN(C)C)o1 (centres undefined)	esBAF inh 48 (no result: Env fusion inh, MITF TRPM1 HTS)
C[C@H](NC(=O)C[C@H]1CC[C@@H]2[C@H](COC[C@H](O)CN2C(=O)Nc2cccc(F)c2)O1)c1ccccc1	none (no result: Env fusion inh, Wnt act, MITF TRPM1 HTS)
O=C1CC(c2ccc(O)c(O)c2)Oc2cc(O)cc(O)c21 (centres undefined)	none (no result: Env fusion inh)
O=C(Nc1ccc(Cl)c(C(F)(F)F)c1)[C@@H]1CC=C[C@@H]2CCN(Cc3ccc(Cl)c(Cl)c3)C(=O)[C@@H]21	Env fusion inh 84.2
Cc1ccccc1N1CCN(C(=O)c2ccc(Oc3ccc(C(F)(F)F)cn3)cc2)CC1	Env fusion inh 68
C[C@@H]1CN([C@H](C)CO)C(=O)Cc2cc(NS(=O)(=O)c3ccc(Cl)cc3)ccc2O[C@@H]1CN(C)Cc1ccc(C(F)(F)F)cc1	none (no result: Wnt act, MITF TRPM1 HTS)
Cc1ccccc1/C(N)=N/OC(=O)c1ccc(F)cc1	esBAF inh 48
COc1ccccc1NC(=O)Nc1cnccn1	none
CCCc1ccc(-c2cc(NC(=O)CSc3n[nH]c(N)n3)n(-c3ccccc3)n2)cc1	esBAF inh 64.5, MITF TRPM1 HTS inconclusive (no result: Wnt act)
CCOc1nc(NCc2ccco2)nc(Nc2ccccc2F)n1	esBAF inh 67 (no result: Env fusion inh, Wnt act)
CC1CCc2c(sc(NC(=O)C3CCCO3)c2C#N)C1 (centres undefined)	esBAF inh inconclusive, MITF TRPM1 HTS 128
O=C(Nc1ccc(NC(=O)c2ccco2)nc1)c1cccc(F)c1	Wnt act 31
COc1ccc(CCNC(=O)CCCCC(=O)NCCc2ccc(OC)cc2)cc1	none
Cc1cc(Nc2cc(C(F)(F)F)cc(C(F)(F)F)c2)cc(=O)n1-c1cc(C(F)(F)F)cc(C(F)(F)F)c1	none (no result: esBAF inh, miR122 inh, MITF TRPM1 HTS)
C(=N\Nc1nc2ccccc2s1)/c1cccs1	none (no result: Env fusion inh, Wnt act)
COc1ccc(CN=Cc2c(O)[nH]c3ccccc23)cc1	none (no result: esBAF inh)
N#Cc1cnn2c(N)c(-c3ccc(Cl)cc3)cnc12	none (no result: esBAF inh, miR122 inh)
O=C(/C=C\c1ccc(-c2ccccc2)o1)c1ccccc1	Wnt act 37 (no result: esBAF inh, miR122 inh)
C[C@@H]1CN([C@@H](C)CO)C(=O)c2cc(C3=CCCCC3)cnc2O[C@@H]1CN(C)C(=O)c1ccccc1	none (no result: Wnt act, MITF TRPM1 HTS)
O=[N+]([O-])c1ccc(-c2cn3c(n2)SCC3)cc1	esBAF inh 59.6 (no result: MITF TRPM1 HTS)
CN(C)/C=N/C1=C(C#N)C(c2ccc(Br)cc2)c2ccc3ccccc3c2O1 (centres undefined)	Env fusion inh 59.4
C[C@@H]1CN([C@@H](C)CO)C(=O)c2cccc(NC(=O)c3ccc(-c4nccs4)cc3)c2O[C@H]1CN(C)CC1CC1	Env fusion inh 57[16.7 µM] (no result: Wnt act, MITF TRPM1 HTS)
Cc1cccc(-c2noc(CCc3ccccc3)n2)c1	esBAF inh 63, Wnt act inconclusive (no result: MITF TRPM1 HTS)
CCCNC(=O)Nc1ccc2c(c1)C(=O)N(C)C[C@@H](OC)[C@@H](C)CN(Cc1ccc(-c3ccccn3)cc1)[C@@H](C)CO2	none (no result: miR122 inh, Wnt act, MITF TRPM1 HTS)
C/C(=N\Nc1nc2ccccc2s1)c1cccs1	Wnt act inconclusive
CN(CC(=O)NCCc1ccc(S(N)(=O)=O)cc1)CC(=O)Nc1ccc(Cl)c(C(F)(F)F)c1	Env fusion inh 93 (no result: miR122 inh)
Cc1ccc(C(=O)Cn2nnc3ccccc32)cc1	esBAF inh 63 (no result: Env fusion inh, Wnt act)
Cn1ccsc1=NC(=O)c1ccccc1F	none (no result: Wnt act)
COc1cccc(C2=CC(c3cccc(OC)c3OC)n3nnnc3N2)c1 (centres undefined)	esBAF inh 47 (no result: Env fusion inh, Wnt act)
C[C@@H]1CN([C@H](C)CO)C(=O)c2cc(NC(=O)CCN3CCOCC3)ccc2O[C@@H]1CN(C)C(=O)Nc1ccc(F)cc1	none (no result: Env fusion inh, Wnt act, MITF TRPM1 HTS)
Cc1cc(C)c2c(N)c(C(=O)NNC(=O)c3ccccc3)sc2n1	esBAF inh 66
COC(=O)C[C@@H]1CC[C@@H]2[C@@H](COc3ccc(NS(=O)(=O)c4ccccc4F)cc3C(=O)N2C)O1	none (no result: Wnt act, MITF TRPM1 HTS)
CCOc1c2ccc(C(=O)N[C@H](C)C3CCCCC3)cc2nn1CCOC	none (no result: Env fusion inh)
